Assay [1] can be described thus: qHTS assay for small molecule antagonists of peroxisome proliferator-activated receptor delta signaling (AID 588535; active means well fitted inhibition curve with a large enough effect in the signal ratio, with a control signal flat, not every such curve was filed as active; the % refers to the signal ratio; further: potency means the concentration at half of the fitted maximal effect;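 on max response: cells co-treated with a PPAR-delta agonist as stimulator during compound exposure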). The note with it: HEK293T PPARd-UAS-bla, beta-lactamase FRET ratio, 18 h; 460 nm channel. Put shortly:
(§1)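 Cells were seeded at 4000 per well in assay medium containing 2% charcoal/dextran FBS and held 5 hrs at 37 C. Compounds were then added for 18 hrs. CCF4 substrate was applied for 2 hrs at room temperature before fluorescence reading.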
In general terms: In qHTS, concentration-response curves come from the screen itself.

Assay [2] concerns the target Peroxisome proliferator-activated receptor delta (Homo sapiens) (UniProt Q03181). The description is as above. The note with it: HEK293T PPARd-UAS-bla, beta-lactamase FRET ratio, 18 h; series mostly up to 76.7 µM. Put shortly: as §1
The target in assay [3] is Peroxisome proliferator-activated receptor gamma (Homo sapiens) (UniProt P37231). In words: qHTS assay for small molecule agonists of peroxisome proliferator-activated receptor gamma signaling (AID 588536; active means well fitted curve in the direction sought with a large enough effect in the signal ratio, with a control signal flat, not every such curve was filed as active; the % refers to the signal ratio;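 further: 0% = DMSO basal wells and 100% = rosiglitazone at 2 µM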). The note with it: HEK293 PPARg-UAS-bla, beta-lactamase ratio, 16 h, percent of rosiglitazone response, DMSO as zero; series mostly up to 76.7 µM. Put shortly: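 Ratiometric blue/green fluorescence (405 nm excitation; 460 and 530 nm emission) from CCF4-loaded HEK293 reporter cells serves as signal. Exposure to test compounds lasts 16 h at 37 C in medium containing 1% charcoal/dextran-treated serum.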

For assay [4], the target named is Vitamin D3 receptor (Homo sapiens) (UniProt P11473). In words: qHTS assay for small molecule antagonists of vitamin D receptor signaling (AID 588541; calls by dose curve;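 further: receptor activated by calcitriol during compound treatment; on the % scale 0 is the no-effect control and ±100 the full control effect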). The note with it: HEK293T VDR-UAS-bla, beta-lactamase ratio, antagonist mode; series mostly up to 76.7 µM. Put shortly: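 VDR-UAS-bla HEK293T cells in 2% charcoal-stripped FBS were stimulated with 1-alpha,25-dihydroxyvitamin D3 (3 nM final) plus compound for 16 h at 37 C. The beta-lactamase CCF4 readout was normalized to 50 nM agonist and DMSO, and Hill fits gave IC50.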

Assay [5] has the same target. Nature of the assay: qHTS assay for small molecule agonists of vitamin D receptor signaling (AID 588543; calls by dose curve;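 further: 0% = DMSO basal and 100% = reference agonist control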). The note with it: HEK293T VDR-UAS-bla, beta-lactamase ratio, 16 h; series mostly up to 76.8 µM. Put shortly:
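VDR-UAS-bla HEK293T cells, 2000/well, 2% charcoal-stripped FBS; compound titration 16 h at 37 C; CCF4 beta-lactamase ratio read. Normalized to 50 nM 1-alpha,25-dihydroxyvitamin D3 (100%) and DMSO; Hill fit gives EC50, efficacy.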

Assay [6] can be described thus: qHTS assay for small molecule agonists of retinoid X receptor alpha signaling (AID 588544; calls by dose curve;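 on activation: 0% = DMSO basal wells and 100% = reference agonist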). The note with it: HEK293T RXRa-UAS-bla, beta-lactamase reporter, 18 h; 530 nm emission.
The target of assay [7] is Retinoic acid receptor RXR-alpha (Homo sapiens) (UniProt P19793). The description is as above. The note with it: HEK293T RXRa-UAS-bla, beta-lactamase reporter, 18 h; series mostly up to 76.7 µM.
The target in assay [8] is Thyroid hormone receptor beta (Homo sapiens) (UniProt P10828). In words: qHTS assay for small molecule agonists of thyroid hormone receptor beta signaling (AID 588545; calls by dose curve;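 further: 0% = DMSO only and 100% = 10 nM T3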). The note with it: TR-UAS-bla GripTite HEK 293, beta-lactamase ratio, agonist mode, 18 h; series mostly up to 76.7 µM. Summed up: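 Beta-lactamase reporter activity under TR response element control is measured in HEK 293 cells after 18 hrs compound exposure. Signal is ratiometric CCF4 fluorescence, 460/530 nm.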

The nature of assay [9]: qHTS assay for small molecule antagonists of retinoid X receptor alpha signaling (AID 588546; active means well fitted inhibition curve with a large enough effect in the signal ratio, with a control signal flat, not every such curve was filed as active; the % refers to the signal ratio;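 further: cells stimulated with 9-cis-retinoic acid as agonist; on the % scale 0 is the no-effect control and ±100 the full control effect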). The note with it: HEK293T RXRa-UAS-bla, beta-lactamase ratio, antagonist mode; measured here: W530 green channel, cytotoxicity proxy. Summed up: (§2)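 Beta-lactamase reporter inhibition, read as CCF4 fluorescence ratio (ex 405, em 460/530 nm) after 2 h at RT. HEK293T UAS-bla cells, 2500/well, were stimulated with 9-cis-RA at 500 or 100 nM final alongside test compound for 18 h at 37 C.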

Assay [10] has as its target Retinoic acid receptor RXR-alpha (Homo sapiens) (UniProt P19793). The description is as above. The note with it: HEK293T RXRa-UAS-bla, beta-lactamase ratio, antagonist mode. Summed up:
as §2

Assay [11] can be described thus: qHTS assay for small molecule activators of the p53 signaling pathway (AID 651743; active means well fitted activation curve with a large enough effect in the signal ratio, not every such curve was filed as active; the % refers to the signal ratio; further: % of control where 0% means no effect). The note with it: HCT-116 p53RE-bla, beta-lactamase FRET ratio, 16 h; activation: stronger effect = higher value. Put shortly: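 HCT-116 p53RE-bla, 4,000 cells/well; 5 h settle; cpd/DMSO 16 h, 37 C; LiveBLAzer B/G 2 h RT; fluorescence intensity.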
The nature of assay [12]: qHTS assay for small molecule activators of the nuclear factor-kappa B (NF-kB) signaling pathway (AID 651749; active means well fitted activation curve with a large enough effect in the signal ratio; the % refers to the signal ratio; further: potency means the concentration at half of the fitted maximal effect; on activation: % of control where 0% means no effect). The note with it: NF-kB-bla ME-180 cells, beta-lactamase FRET ratio, 16 h; activation: stronger effect = higher value. Summed up: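 Incubation lasted 16 hr at 37C in 5% CO2 after 23 nL compound addition to ME-180 NF-kB-bla cells. Activation appears as beta-lactamase-mediated FRET loss.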

The nature of assay [13]: qHTS assay for environmental chemicals that activate the Aryl hydrocarbon Receptor (AhR) signaling pathway (AID 651777). Further: nearly all actives have a fitted effect of over 15% in size. Further: potency means the concentration at half of the fitted maximal effect. On activation: % of control where 0% means no effect. The note with it: 1A2-DRE human hepatoma cells, luciferase, 24 h; activation: stronger effect = higher value. Summed up:
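Following a 24 hr incubation with test chemicals at 37 C and 5% CO2, 1A2-DRE human hepatoma cells received One-Glo reagent; after 30 min at room temperature, luciferase output reflected CYP1A2 induction via AhR.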

The target in assay [14] is Peroxisome proliferator-activated receptor alpha (Homo sapiens) (UniProt Q07869). Nature of the assay: qHTS assay for small molecule agonists of the peroxisome proliferator-activated receptor alpha (PPARalpha) signaling pathway (AID 651778). Further: % of control where 0% means no effect. The note with it: PathHunter PPARalpha complementation, chemiluminescence, 6 h; max response: stronger effect = higher value. Put shortly:
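Enzyme-fragment complementation assay in which ligand-bound PPARalpha translocates and forms an active enzyme that generates chemiluminescence. Cells were plated overnight, exposed to compound for 6 hr at 37 C, and then given detection reagent for 60 min at room temperature.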

Assay [15] is described as follows: qHTS assay for small molecule agonists of the antioxidant response element (ARE) signaling pathway measured by Nrf2-dependant transcriptional activity - cell viability counter screen (AID 720653; active means well fitted curve in the direction sought with a large enough effect in the repeat runs; an effect the other way counts as inactive or inconclusive; further: on the % scale 0 is the no-effect control and ±100 the full control effect). The note with it: ARE-bla HepG2 viability, CellTiter-Glo ATP luminescence, 16 h; max response: stronger effect = lower value. Put shortly:
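ARE-bla HepG2 cells treated with compounds for 16 h at 37C; this counter screen measures viability as intracellular ATP by CellTiter-Glo luminescence after 30 min at room temperature.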

The nature of assay [16]: qHTS assay for cell viability of HEK293 cells (AID 743288). Further: on the % scale 0 is the no-effect control and ±100 the full control effect; nearly all actives have a fitted effect of over 50% in size. The note with it: ATP luminescence (CellTiter-Glo), 18 h; max response: stronger effect = lower value. Summed up:
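Parental HEK293 cells, 2,000 per well, preincubated at least 5 h at 37 C, then exposed to compounds in DMSO for 18 h at 37 C. Viability by CellTiter-Glo ATP luminescence after 30 min at room temperature.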

The nature of assay [17]: qHTS assay for cell viability of the p53RE-bla HCT-116 cell line (AID 743292). Further: on the % scale 0 is the no-effect control and ±100 the full control effect; nearly all actives have a fitted effect of over 55% in size. The note with it: p53RE-bla HCT-116 viability, ATP luminescence, 16 h; series mostly up to 95 µM. Summed up: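 After plating at 4,000 cells per well and a 5 h rest at 37 C, HCT-116 cells carrying p53RE-bla received test chemicals in DMSO. Sixteen hours later at 37 C, CellTiter-Glo was added and luminescence recorded following 30 min at room temperature.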

For assay [18], the target named is Nuclear receptor subfamily 1 group I member 2 (Rattus norvegicus) (UniProt Q9R1A7). In words: qHTS assay for small molecule activators of the rat pregnane X receptor (rPXR) signaling pathway (AID 651751; call rule not given here; further: 0% is about no effect). The note with it: rPXR reporter cells, luciferase (One-Glo), 24 h.
A short description of assay [19]: qHTS assay for small molecule agonists of the antioxidant response element (ARE) signaling pathway measured by Nrf2-dependant transcriptional activity (AID 720636; active means well fitted curve in the direction sought with a large enough effect in the repeat runs; an effect the other way counts as inactive or inconclusive; further: % of control where 0% means no effect). The note with it: ARE-luc HepG2, Nrf2 luciferase reporter, 16 h; series mostly up to 92.4 µM. Put shortly: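 ONE-Glo luminescence, read 30 min after reagent addition at room temperature, reflected ARE reporter activity in HepG2 cells that had been incubated with compound for 16 hr at 37 C in 1% dialyzed FBS.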

The nature of assay [20]: qHTS assay for small molecule activators of the human pregnane X receptor (PXR) signaling pathway (AID 720659; call rule not given here; further: 0% is about no effect). The note with it: DPX-2 HepG2 CYP3A4-luciferase, 24 h; series mostly up to 92.3 µM.

Records with an inconclusive call do not appear. Activity calls are given as the source filed them. Unless noted, the call rests on the fitted dose curve; in most records, active means well fitted curve in the direction sought with a large enough effect; inconclusive means small, poorly fitted or top-dose-only effect, or another doubt; inactive means no such curve, though single readings can be large; an effect the other way counts as inactive or inconclusive.

Sequence of Thyroid hormone receptor beta (Homo sapiens) (P10828 whole entry, looked up): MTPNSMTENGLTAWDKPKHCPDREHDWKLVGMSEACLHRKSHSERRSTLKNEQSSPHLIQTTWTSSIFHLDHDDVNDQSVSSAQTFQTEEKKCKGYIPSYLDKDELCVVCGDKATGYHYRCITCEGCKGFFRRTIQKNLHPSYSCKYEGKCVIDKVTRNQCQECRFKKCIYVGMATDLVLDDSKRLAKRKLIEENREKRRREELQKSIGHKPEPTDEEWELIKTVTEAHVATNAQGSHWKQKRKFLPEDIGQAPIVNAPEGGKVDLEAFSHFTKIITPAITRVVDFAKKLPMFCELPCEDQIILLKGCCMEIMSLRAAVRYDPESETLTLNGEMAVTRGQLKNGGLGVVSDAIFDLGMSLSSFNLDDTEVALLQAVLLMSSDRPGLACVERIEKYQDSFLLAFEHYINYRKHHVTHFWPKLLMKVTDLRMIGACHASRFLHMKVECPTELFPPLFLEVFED
Sequence of Peroxisome proliferator-activated receptor alpha (Homo sapiens) (Q07869 whole entry, looked up, the tested form may be a part): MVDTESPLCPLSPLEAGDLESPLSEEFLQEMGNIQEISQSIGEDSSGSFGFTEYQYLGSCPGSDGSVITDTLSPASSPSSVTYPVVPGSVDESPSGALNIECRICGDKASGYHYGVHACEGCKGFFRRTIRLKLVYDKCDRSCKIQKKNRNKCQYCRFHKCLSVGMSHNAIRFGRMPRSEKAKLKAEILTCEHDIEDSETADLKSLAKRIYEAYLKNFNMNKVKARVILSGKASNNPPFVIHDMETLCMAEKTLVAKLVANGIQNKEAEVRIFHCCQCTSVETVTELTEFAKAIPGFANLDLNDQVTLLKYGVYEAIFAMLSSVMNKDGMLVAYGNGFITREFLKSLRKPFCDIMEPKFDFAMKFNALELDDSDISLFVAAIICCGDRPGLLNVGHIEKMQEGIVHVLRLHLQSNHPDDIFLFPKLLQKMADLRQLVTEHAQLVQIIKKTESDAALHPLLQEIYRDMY
Sequence of Nuclear receptor subfamily 1 group I member 2 (Rattus norvegicus) (Q9R1A7 whole entry, looked up): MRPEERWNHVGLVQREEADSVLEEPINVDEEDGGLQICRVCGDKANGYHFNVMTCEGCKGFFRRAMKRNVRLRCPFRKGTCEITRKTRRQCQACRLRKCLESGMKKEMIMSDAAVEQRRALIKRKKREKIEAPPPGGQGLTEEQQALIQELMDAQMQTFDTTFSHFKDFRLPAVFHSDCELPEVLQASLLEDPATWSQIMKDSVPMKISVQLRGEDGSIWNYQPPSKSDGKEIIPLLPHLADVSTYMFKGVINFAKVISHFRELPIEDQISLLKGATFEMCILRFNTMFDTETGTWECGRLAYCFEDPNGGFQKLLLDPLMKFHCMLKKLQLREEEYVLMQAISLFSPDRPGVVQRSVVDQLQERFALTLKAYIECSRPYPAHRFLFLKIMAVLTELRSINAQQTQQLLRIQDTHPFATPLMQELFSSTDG
Sequence of Vitamin D3 receptor (Homo sapiens) (P11473 whole entry, looked up): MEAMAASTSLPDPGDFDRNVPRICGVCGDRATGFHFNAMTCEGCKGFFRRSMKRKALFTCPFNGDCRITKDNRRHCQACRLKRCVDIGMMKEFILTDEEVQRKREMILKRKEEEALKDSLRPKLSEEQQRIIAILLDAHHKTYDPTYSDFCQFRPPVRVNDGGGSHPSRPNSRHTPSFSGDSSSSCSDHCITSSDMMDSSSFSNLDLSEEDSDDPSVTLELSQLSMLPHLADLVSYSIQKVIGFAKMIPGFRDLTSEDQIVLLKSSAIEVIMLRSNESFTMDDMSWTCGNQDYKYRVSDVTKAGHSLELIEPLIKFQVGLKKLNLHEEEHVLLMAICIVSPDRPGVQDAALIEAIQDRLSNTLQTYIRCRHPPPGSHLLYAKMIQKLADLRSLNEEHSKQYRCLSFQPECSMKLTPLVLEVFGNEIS
Sequence of Peroxisome proliferator-activated receptor gamma (Homo sapiens) (P37231 whole entry, looked up): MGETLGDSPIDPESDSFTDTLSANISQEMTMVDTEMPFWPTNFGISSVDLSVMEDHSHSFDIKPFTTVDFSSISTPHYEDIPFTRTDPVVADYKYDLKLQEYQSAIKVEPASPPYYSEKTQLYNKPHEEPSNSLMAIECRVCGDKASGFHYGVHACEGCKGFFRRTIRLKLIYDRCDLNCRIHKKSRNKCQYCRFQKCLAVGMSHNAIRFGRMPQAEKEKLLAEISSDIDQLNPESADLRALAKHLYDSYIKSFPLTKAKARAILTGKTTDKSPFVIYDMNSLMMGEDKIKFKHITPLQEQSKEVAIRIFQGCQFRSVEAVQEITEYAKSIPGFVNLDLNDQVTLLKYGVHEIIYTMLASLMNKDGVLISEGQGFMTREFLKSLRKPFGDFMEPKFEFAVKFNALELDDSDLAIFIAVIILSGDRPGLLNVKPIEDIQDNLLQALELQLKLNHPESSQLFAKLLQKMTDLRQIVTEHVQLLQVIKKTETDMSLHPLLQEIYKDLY
Sequence of Retinoic acid receptor RXR-alpha (Homo sapiens) (P19793 whole entry, looked up): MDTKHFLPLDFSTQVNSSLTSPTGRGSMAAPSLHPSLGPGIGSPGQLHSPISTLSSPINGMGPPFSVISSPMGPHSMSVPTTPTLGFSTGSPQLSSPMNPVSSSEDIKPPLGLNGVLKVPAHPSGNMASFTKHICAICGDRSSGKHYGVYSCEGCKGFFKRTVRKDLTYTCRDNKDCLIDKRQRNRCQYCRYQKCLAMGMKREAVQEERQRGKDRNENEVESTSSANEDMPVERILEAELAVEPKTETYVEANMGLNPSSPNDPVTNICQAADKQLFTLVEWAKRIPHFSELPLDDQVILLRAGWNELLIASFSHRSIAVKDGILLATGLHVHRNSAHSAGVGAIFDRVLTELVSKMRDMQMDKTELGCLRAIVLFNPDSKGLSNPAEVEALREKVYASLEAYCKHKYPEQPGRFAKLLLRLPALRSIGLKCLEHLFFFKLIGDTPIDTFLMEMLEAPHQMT
Sequence of Peroxisome proliferator-activated receptor delta (Homo sapiens) (Q03181 whole entry, looked up): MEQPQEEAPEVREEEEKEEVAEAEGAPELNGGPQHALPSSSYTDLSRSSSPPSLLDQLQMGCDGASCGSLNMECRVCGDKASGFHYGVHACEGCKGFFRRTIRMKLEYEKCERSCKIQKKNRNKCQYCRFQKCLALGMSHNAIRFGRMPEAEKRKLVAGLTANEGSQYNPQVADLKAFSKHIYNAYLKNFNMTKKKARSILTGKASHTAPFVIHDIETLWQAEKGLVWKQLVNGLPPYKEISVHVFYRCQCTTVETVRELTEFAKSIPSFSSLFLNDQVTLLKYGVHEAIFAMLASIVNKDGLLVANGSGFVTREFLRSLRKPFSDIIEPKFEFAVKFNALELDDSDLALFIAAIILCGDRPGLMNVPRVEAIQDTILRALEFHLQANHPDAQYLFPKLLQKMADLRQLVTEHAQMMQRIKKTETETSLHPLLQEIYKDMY

As to `O=c1n(CCO)c(=O)n(CCO)c(=O)n1CCO`, the max response in assay [1] was 3.67%; in assay [6] it was -13.7%; in [9], -6.53%; in [10], 2.33% (inactive); in [14] it was 0.0492% (inactive); in [15] it was -11.6% (inactive). For the same compound, the values for the max response in assay [16] and in assay [18] were -6.36% (inactive) and -0.84% (inactive), respectively. Moreover, the Potency result in assay [2], in [4], in assay [7], in assay [8] and in [17] was “inactive” in each case. Moreover, the result in assay [3] and in assay [5] was inactive. For the same compound, the activation in assay [11] was 3.11% (inactive); in [12], 4.3% (inactive); in assay [13] it was 0.674% (inactive).

As for `C#CCOC(=O)[C@@H](C)Oc1ccc(Oc2ncc(Cl)cc2F)cc1`, the max response in assay [1] was 41.4%; in assay [6] it was -11.8%; in assay [9], -4.05%; in assay [10], -3.03% (inactive); in assay [16], -6.8% (inactive); in [18], -2.33% (inactive). Further, the Potency result in assay [2], in assay [4], in [7], in [19] and in assay [17] was “inactive” each time. Moreover, the outcome in assay [3], in assay [5] and in [20] was inactive. Moreover, the results for the activation in assay [11] and in assay [13] were -3.45% (inactive) and -1.36% (inactive), respectively.

Turning to `O=C(O)CN(CCCN(CC(=O)O)CC(=O)O)CC(=O)O`, the max response in [1] is -69.3%; in assay [6], -16.9%; in assay [14], 0.851% (inactive); in [16], -11% (inactive); in [18] it was -5.79% (inactive). Also, the Potency in assay [2] is 14.1 µM (active). In addition, the outcome in assay [5] and in assay [20] was inactive. Besides, the Potency result in assay [7], in assay [8], in [19] and in [17] was “inactive” each time. Also, the activation is 0.672% (inactive) in [12] and 0.0297% (inactive) in [13].

As for `CC1COCc2cc3c(cc21)C(C)(C)C(C)C3(C)C` (stereo not given), the max response in [1] was -16.1%; in [6], -11.9%; in [9] it was -17.6%; in [10], 0.528% (inactive); in assay [14], 7.58% (inactive); in [15], -2.78% (inactive). Besides, the figures for the max response in assay [16] and in assay [18] were -3.83% (inactive) and 3.75% (inactive), respectively. In addition, the Potency entry in [2], in assay [4], in [7], in [8], in [19] and in assay [17] was “inactive” each time. The outcome in assay [3] and in assay [5] was inactive. For the same compound, the activation was -1.06% (inactive) in assay [11] and 1.51% (inactive) in [12].

With `O=S(c1ccc(Cl)cc1)c1cc(Cl)c(Cl)cc1Cl` (stereo not given), the max response was 14.8% in assay [1], -1.31% (inactive) in assay [14], -25.7% (inactive) in [15] and -14.5% (inactive) in assay [16]. For the same compound, the Potency entry in assay [2], in assay [4], in assay [8], in [19] and in [17] was “inactive” throughout. Moreover, in assay [5], the result was inactive. The activation in assay [11] is 3.87% (inactive); in assay [13] it was 0.902% (inactive). In assay [12], the Potency was 7.94 µM (active).

For the compound `CC(=O)Nc1ccc(N=Nc2cc(C)ccc2O)cc1`, the max response in assay [1] was 14%; in assay [6], 3.3%; in assay [9], -4.33%; in assay [10] it was -20.6% (inactive); in [14] it was -3.57% (inactive); in assay [15], 1.65% (inactive). In addition, the max response is -16.4% (inactive) in assay [16] and 1.28% (inactive) in assay [18]. Further, the Potency result in assay [2], in assay [7], in assay [8] and in [17] was “inactive” throughout. The result in [5] was inactive. Moreover, the activation in assay [11] was -6.18% (inactive); in [12], -1.84% (inactive). The Potency in assay [13] was 4.47 µM (active).
